Data published in PubChem BioAssay AID720700 (The Scripps Research Institute Molecular Screening Center, 2013).
Hit rate of the full screen: of about 370,000 compounds, about 3,100 (0.84%) were called active. This is one part of a sample in which actives are shown more often than they occur. Rule as the data show it: active = inhibition above about 9.5%; inactive = the rest.

What follows are compounds tested against 1-phosphatidylinositol 4,5-bisphosphate phosphodiesterase gamma-1 (Homo sapiens) (UniProt P19174) (assay: PLC-gamma1 enzyme inhibitors, primary screen, biochemical, fluorescence, purified enzyme (AID 720700)). Settings: purified PLC-gamma1, fluorogenic substrate, at 12.2 µM, hits give high values.
1-phosphatidylinositol 4,5-bisphosphate phosphodiesterase gamma-1 (Homo sapiens), sequence (P19174 whole entry, looked up): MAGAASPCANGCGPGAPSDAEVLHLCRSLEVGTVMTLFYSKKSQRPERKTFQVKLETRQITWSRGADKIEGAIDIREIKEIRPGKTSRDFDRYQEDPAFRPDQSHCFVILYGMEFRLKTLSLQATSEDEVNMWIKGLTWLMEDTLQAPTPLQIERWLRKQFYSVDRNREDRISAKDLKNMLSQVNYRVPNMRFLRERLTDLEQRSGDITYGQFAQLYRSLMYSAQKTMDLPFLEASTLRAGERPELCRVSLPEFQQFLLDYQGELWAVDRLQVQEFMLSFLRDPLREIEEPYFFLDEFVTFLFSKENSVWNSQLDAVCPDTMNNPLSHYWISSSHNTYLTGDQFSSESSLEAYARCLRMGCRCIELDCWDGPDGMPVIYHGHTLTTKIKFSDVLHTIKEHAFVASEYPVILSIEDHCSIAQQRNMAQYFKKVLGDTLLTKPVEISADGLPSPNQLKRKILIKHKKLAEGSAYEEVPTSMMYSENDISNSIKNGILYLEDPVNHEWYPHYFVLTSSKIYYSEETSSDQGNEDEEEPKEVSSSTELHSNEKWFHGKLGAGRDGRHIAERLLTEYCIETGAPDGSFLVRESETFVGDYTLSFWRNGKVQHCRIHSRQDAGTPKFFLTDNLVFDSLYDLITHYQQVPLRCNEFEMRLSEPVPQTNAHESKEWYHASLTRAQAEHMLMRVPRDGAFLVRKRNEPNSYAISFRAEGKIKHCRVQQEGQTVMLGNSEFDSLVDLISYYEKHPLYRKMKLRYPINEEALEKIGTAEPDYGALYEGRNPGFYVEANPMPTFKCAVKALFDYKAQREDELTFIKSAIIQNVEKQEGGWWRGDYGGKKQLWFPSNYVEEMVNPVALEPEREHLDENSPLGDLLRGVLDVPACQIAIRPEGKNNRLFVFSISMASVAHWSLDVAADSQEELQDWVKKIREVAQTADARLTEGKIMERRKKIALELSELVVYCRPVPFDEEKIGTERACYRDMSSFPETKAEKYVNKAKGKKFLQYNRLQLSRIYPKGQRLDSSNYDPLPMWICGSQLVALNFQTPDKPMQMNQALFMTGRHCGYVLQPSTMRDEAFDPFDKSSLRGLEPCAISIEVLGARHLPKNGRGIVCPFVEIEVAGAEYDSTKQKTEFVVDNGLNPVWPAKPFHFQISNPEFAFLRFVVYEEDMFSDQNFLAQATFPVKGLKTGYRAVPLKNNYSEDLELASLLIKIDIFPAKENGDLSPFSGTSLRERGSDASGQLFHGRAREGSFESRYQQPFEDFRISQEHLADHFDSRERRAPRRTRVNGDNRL

Row | SMILES | inhibition
1 | Cc1ccc(C=O)c([B-](F)(F)F)c1 | 9.66% (active)
2 | COC(=O)CC1CCc2cc(C)cc(C(CC(C)C)NC(=O)[C@H](CC(C)C)NC(=O)OCc3ccccc3)c2O1 (stereo partly drawn) | -1.26% (inactive)
3 | COC(=O)[C@]12C[C@H](CC(=O)NCc3ccccc3)C(=O)N(CCC3=CCCCC3)C1=C[C@H](C(C)C)O[C@@H]2C1CC1 | 4.87% (inactive)
4 | COc1cc(NC(=O)COC(=O)c2ccc([N+](=O)[O-])s2)cc(OC)c1OC | 16.4% (active)
5 | COC(=O)[C@]12C[C@H](CC(=O)NCc3cccc4ccccc34)C(=O)N(CCc3ccc(OC)c(OC)c3)C1=C[C@H](C1CCCC1)O[C@@H]2C | 4.89% (inactive)
6 | COc1ccc2c(C(C)c3ccc(N)cc3)cn(C)c2c1 (stereo not drawn) | 3.03% (inactive)
7 | CCOc1c(Br)cc(/C=C2\C(=O)N(CCC#N)N=C2C)cc1OC | 24.6% (active)
8 | CCOc1ccccc1C1CC(c2cccc(NS(C)(=O)=O)c2)=NN1C(=O)c1ccccc1 (stereo not drawn) | 9.81% (active)
9 | O=S(=O)(c1ccccc1)N1CCC(c2nc3ccccc3o2)CC1 | -4.98% (inactive)
10 | CN(CCO)Cc1csc2ccc(Br)cc12 | 1.91% (inactive)
11 | O=C(c1ccccc1)c1ccc(-c2ccccc2C(=O)NC2CCCCN(Cc3ccc(Cl)cc3)C2=O)cc1 (stereo not drawn) | 1.5% (inactive)
12 | COC(=O)CN1C(=O)C(O)=C(C(C)=O)C1c1ccc([N+](=O)[O-])cc1 (stereo not drawn) | 10.5% (active)
13 | C=CCN1C(=O)[C@H](CC(=O)N2CCN(C(=O)OCC)CC2)[C@@]2(C(=O)OCC)CCCC=C12 | 0.46% (inactive)
14 | O=C1NC[C@@H](c2ccccc2)OC(=O)[C@H](Cc2ccc(F)cc2)CC/C=C/C[C@H]1CC(=O)N(CCO)Cc1ccccc1 | -0.18% (inactive)
15 | Cc1ccc(OCCNC(=O)CN2C(=O)NC3(CCCC3)C2=O)cc1 | 0.18% (inactive)
16 | CCCCN=C1N/C(=C\c2ccco2)C(=O)N1c1ccccc1 | -18.1% (inactive)
17 | COCCCN(C(=O)Cn1ncc2c(=O)oc3ccc(C)cc3c21)C(C)c1ccncc1 (stereo not drawn) | 2.83% (inactive)
18 | O=C(CNCCO)NC12CC3CC(CC(C3)C1)C2 | 9.27% (inactive)
19 | O=C(Nc1nc2ccc(Cl)cc2s1)c1cc(-c2ccc(Cl)cc2)nc2ccccc12 | 6.56% (inactive)
20 | COC(=O)C1CN(Cc2ccc(F)cc2)CCS(=O)(=O)N1Cc1ccc(Cl)cc1 (stereo not drawn) | -0.52% (inactive)
21 | Cc1ccc(C23CC4CC(CC(C(=O)NCC(=O)O)(C4)C2)C3)cc1 | 9.87% (active)
22 | COCCCNC(=O)C[C@H]1C[C@@]2(C(=O)OC)C(=C[C@H](C(C)(C)C)O[C@@H]2C)N(Cc2ccc(Cl)cc2Cl)C1=O | 1.11% (inactive)

Row | SMILES | inhibition
23 | COc1ccc(Cn2cc(CN3[C@@H](CC(C)C)COc4cc(Br)ccc4S3(=O)=O)nn2)cc1 | 3.87% (inactive)
24 | O=C(CCNC(=O)c1ccc(Br)cc1)Nc1cccc(S(=O)(=O)N2CCCCC2)c1 | -1.23% (inactive)
25 | CN(CC(=O)NC1CCCCC1)S(=O)(=O)c1ccc(Br)s1 | 10.4% (active)
26 | CC1(C)CC(=O)C=C(NC2CC(C)(C)NC(C)(C)C2)C1 | 9.6% (active)
27 | C=C(C)C#CC(Cc1ccccc1)N(CC1CC1)/C(N)=N/C(=O)OCc1ccccc1 (stereo not drawn) | -163% (inactive)
28 | Cc1ccc(C(=O)C2CCN(CC(=O)NCCC(C)C)CC2)cc1 | -6.25% (inactive)
29 | Cc1nc(CNc2ncnc3ccc(-c4ccc5c(c4)OCO5)cc23)cs1 | -104% (inactive)
30 | Cc1cc(NC(=O)CN2C(=O)NC(CCc3ccccc3)C2=O)no1 (stereo not drawn) | -2.53% (inactive)
31 | CC1(C)CC(=O)C=C(NCCCNC2CCCCC2)C1 | 2.3% (inactive)
32 | Cc1c(C(=O)c2cccc([N+](=O)[O-])c2)c2ccccn2c1CCC#N | 11.7% (active)
33 | CCOC(=O)C(=O)N(Cc1ccccc1)c1ccccc1C(=O)Nc1cc(OC)ccc1OC | 2.22% (inactive)
34 | O=C(C(c1ccccc1)c1ccccc1)N1CCN(CC(O)COc2ccccc2)CC1 (stereo not drawn) | 9.59% (active)
35 | O=C(O)c1ccc(Cn2c(=S)[nH]c3cc(Cl)ccc3c2=O)cc1 | 11% (active)
36 | COC(=O)c1ccccc1-n1cc(COC(=O)NCCc2ccccc2)nn1 | -14.2% (inactive)
37 | O=C(NCCc1c[nH]c2ccccc12)OCc1cn(-c2c(F)cccc2F)nn1 | -2.05% (inactive)
38 | CC1(C)CC(=O)C=C(NCCCN2CCCC2=O)C1 | 1.47% (inactive)
39 | COC(=O)[C@]1(C#N)CC(=O)N(CC2CCCCC2)[C@@H]1c1ccccc1 | 8.67% (inactive)
40 | CC(=O)c1cc(-c2ccc3ccccc3c2)c(=O)n2c1CCC2 | -43.4% (inactive)
41 | CC(C)(C)c1ccc(C(=O)Nc2cc(Cl)c(Br)cc2C(=O)O)cc1 | 11% (active)
42 | COC(=O)C1=CN(c2ccc(F)c(F)c2)C=C(C(=O)OC)C1c1ccc([N+](=O)[O-])cc1 | 1.3% (inactive)
43 | O=c1c([N+](=O)[O-])cc(C(F)(F)F)cn1Cc1cccc(Cl)c1 | 11.6% (active)
44 | CC1=NCCN1S(=O)(=O)c1cccc([N+](=O)[O-])c1 | -1.13% (inactive)

Row | SMILES | inhibition
45 | COc1ccc(OC)c(C(=O)c2coc3ccc(O)c(CN4CCOCC4)c23)c1 | -8.55% (inactive)
46 | Cc1ccc(Cn2cc(CN3[C@@H](CC(C)C)COc4ccc(Cl)cc4S3(=O)=O)nn2)cc1 | 1.86% (inactive)
47 | C=C(C)C#CC(Cc1ccccc1)NCC1CC1 (stereo not drawn) | 0.45% (inactive)
48 | O=C(CCS(=O)(=O)c1ccccc1)Nc1ccc(Cl)c(Cl)c1 | -5.17% (inactive)
49 | Cc1ccc(C(=O)N2CCCC2)c(F)c1F | 2.59% (inactive)
50 | O=C(CN1CCCc2ccccc21)NCc1ccc(F)cc1 | -1.61% (inactive)
51 | COc1ccc(CN2C(=O)N3Cc4cc(OC)ccc4C3CS2(=O)=O)cc1 (stereo not drawn) | 0.38% (inactive)
52 | COC(=O)[C@]12C[C@H](CC(=O)NCCc3ccccc3OC)C(=O)N(Cc3ccco3)C1=C[C@H](C(C)C)O[C@@H]2C1CC1 | -0.19% (inactive)
53 | CCN(CC)Cc1cc(C(C)=O)ccc1O | 3.56% (inactive)
54 | COc1ccccc1CNC(=O)CCCN1C(=O)NC2(CCCC2)C1=O | 1.01% (inactive)
55 | COC(=O)NNC1=CC(=O)CC(C)(C)C1 | -1.76% (inactive)
56 | CN1C[C@]2(C=C3CCCCC3n3c(=O)n(-c4ccccc4)c(=O)n32)N=C1NC(=O)c1ccccc1 (stereo partly drawn) | -0.41% (inactive)
57 | O=S1(=O)c2c(NCc3ccco3)cccc2Oc2ccccc2CN1Cc1cn(Cc2cccc(C(F)(F)F)c2)nn1 | -41.1% (inactive)
58 | CC(C)CSc1nnc(-c2cccnc2)n1Cc1ccccc1 | 0.54% (inactive)
59 | COc1ccc(CCC(=O)OCC(=O)Nc2ccc(C)c(S(=O)(=O)N(C)C)c2)cc1 | -0.79% (inactive)
60 | CC(NCc1ccco1)C(=O)N1CCCCC1 (stereo not drawn) | -2.37% (inactive)
61 | CCn1c(SCC(=O)N/N=C/c2ccccc2OCC(=O)O)nnc1-c1ccc(C(C)(C)C)cc1 | -0.82% (inactive)
62 | COc1ccccc1CCNC(=O)CN1C(=O)NC2(CCCC2)C1=O | 10.4% (active)
63 | C[C@H]1CN(c2ccc(Br)cc2)C(=O)[C@@H]1CC(=O)Nc1ccc(Br)cc1 | -2.46% (inactive)
64 | CC1Oc2ccccc2N(Cc2cccnc2)C1=O (stereo not drawn) | 11% (active)
65 | O=S1(=O)c2c(cccc2N2CC[C@H](O)C2)O[C@@H]2CCN1C2 | -2.5% (inactive)
66 | Cc1cccc(NC(=O)C[C@H]2CC[C@H]3[C@@H](COc4ccc(NC(=O)Nc5ccccc5)cc4C(=O)N3C)O2)c1 | 3.76% (inactive)

Row | SMILES | inhibition
67 | Cn1c(=O)n(C)c2cc(NS(=O)(=O)c3ccc(F)cc3)ccc21 | 0.25% (inactive)
68 | CCOc1ccc(-c2c(C)n([O-])c3c([n+]2=O)CCCC3)cc1 | -0.45% (inactive)
69 | CC1(C(=O)NCc2ccccc2)CSCC(=O)N1CCCN1CCOCC1 (stereo not drawn) | 10.3% (active)
70 | Cc1ccc(S(=O)(=O)N2CCCCC2)cc1NC(=O)CCNC(=O)c1ccccc1Cl | 6.23% (inactive)
71 | CCC[C@H]1C(=O)CC[C@@]23CCCN2C(=O)CCC[C@@H]13 | -1.51% (inactive)
72 | Cc1cc(C)cc(N(CC(=O)NCCSCc2ccco2)S(C)(=O)=O)c1 | 2.48% (inactive)
73 | Cc1cc(C)nc(NC(=S)N2CCN(c3ccc(C(F)(F)F)cn3)CC2)c1 | 0.58% (inactive)
74 | O=C1CC(c2ccc3c(c2)OCO3)N=C2N(CC3CC3)C/C(=C/c3ccccc3)N12 (stereo not drawn) | -5.26% (inactive)
75 | CCCC1CCC2(CCCN2CCOC(=O)NCc2ccccc2)CC1 (stereo not drawn) | 2.03% (inactive)
76 | O=C(CSc1ncn[nH]1)N/N=C/c1ccc(F)cc1 | 9.55% (active)
77 | O=C(CCNS(=O)(=O)c1ccc(Br)cc1)NCC1CCCO1 (stereo not drawn) | 12.3% (active)
78 | COc1ccc(-n2c(SCC(=O)Nc3ccc4c(c3)OCCO4)nnc2-c2ccc(Cl)cc2)cc1 | 2.18% (inactive)
79 | Cc1ccccc1NC(=O)C1CCN(c2ncccn2)CC1 | -3.53% (inactive)
80 | O=[N+]([O-])c1cc(C(F)(F)F)ccc1NCCc1ccncc1 | -0.57% (inactive)
81 | COC[C@@H]1CCCN1c1ccc2c(c1)O[C@H](C)CCN(C1CC1)S2(=O)=O | -1.38% (inactive)
82 | COc1ccc(-n2c(SCC(=O)Nc3ccc(C)c(Cl)c3)nc3ccccc3c2=O)cc1 | 5.06% (inactive)
83 | C=CCN1C(C(=O)OC)CN(Cc2cn(Cc3ccccc3)nn2)CCS1(=O)=O (stereo not drawn) | 2.03% (inactive)
84 | C=C1C(C(C)C)N(C)C2=NC(c3ccccc3)CC(=O)N12 (stereo not drawn) | -2.56% (inactive)
85 | CC(=O)c1c(C)[nH]c(C(=O)OCC(=O)Nc2sc3c(c2C#N)CCCC3)c1C | -7.9% (inactive)
86 | CC(C)Oc1ccc(CC(=O)NNC(=S)Nc2ccc(Br)cc2)cc1 | 9.8% (active)
87 | Cc1ccc(C2CC(c3cccc(NS(C)(=O)=O)c3)=NN2S(C)(=O)=O)cc1 (stereo not drawn) | 2.31% (inactive)
88 | COc1ccc2[nH]c3c(c2c1)CCN1C(=O)C(CC(=O)NCCc2ccccn2)C[C@H](C(=O)N2CCOCC2)[C@@]31C (stereo partly drawn) | 0.01% (inactive)
